Our source for the growth values is PubChem BioAssay (NCI).

The panel holds about 83,000 compounds, 20% with a hit somewhere; the sample as a whole holds those more often.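 Each cell line was grown in a 96-well plate and treated with one concentration of compound for 48 hours. Values below 10 were considered active.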 Unmarked numbers belong to inactive results. Calls of active or inactive are those of the source.

In one assay the test system is TK-10 renal. The assay can be described thus: NCI-60 one-dose screen, 48 h (100 = growth as untreated, 0 = no growth, -100 = all killed). Particulars: 10 µM unless noted.
As to `Nc1nc(Cl)cc(Cl)n1`, the growth is 93.6%.

For `CCCCCCCCCCCCCCCCOc1ccccc1NC(=O)CC(C)=O`, the growth was 114%.

`Cc1cc(Cc2ccccc2)c(O)c(Cc2ccccc2)c1`: the growth was 98.8%.

With `Nc1cc(N)ncn1`, the growth is 102%.

Turning to `CC(C)(C)NCCC(O)c1cc(C(F)(F)F)nc2c(C(F)(F)F)cccc12` (centres undefined), the growth was 82.9%.

Regarding `C=C(OC(C)=O)c1ccccc1`, the growth is 100%.

As for `O=Cc1c(O)c2ccccc2[nH]c1=O`, the growth was 106%.

For the compound `CN=S(=O)(OCCCCCOS(=O)(=NC)c1ccc(C)cc1)c1ccc(C)cc1` (centres undefined), the growth is 118%.

For the compound `CCOC(=O)c1c(C)[nH]c(C)c1C=O`, the growth is 95.9%.

Regarding `O=C(NCc1ccccc1)/C(=C/c1ccccc1)NC(=O)c1ccccc1`, the growth was 108%.

On to `O=c1cc(Cl)nc2ccccn12`, for which the growth is 105%.

Turning to `Oc1cc(O)c2c(c1)O[C@H](c1ccc(O)c(O)c1)[C@@H](O)C2`, the growth was 106%.

Take `CCOP(=O)(NC(c1ccccc1)c1ccccc1)OCC`: the growth is 112%.

`Cc1ccc2nc(N)nnc2c1`: the growth was 108%.

For `Cc1ccc(S(N)(=O)=O)cc1Cl`, the growth was 107%.

Regarding `Nc1cc2ccccc2c(O)c1O`, the growth was 114%.

In the case of `CC(C)N1CC(=O)N2CSCC2C1=O` (centres undefined), the growth is 109%.

As for `CCOC(=N)CC(=O)Nc1cccc(C)c1Cl`, the growth is 113%.

Turning to `Cc1cc2c(C(C)C)c(O)c(O)c(C=Nc3ccccc3[N+](=O)[O-])c2c(O)c1-c1c(C)cc2c(C(C)C)c(O)c(O)c(C=Nc3ccccc3[N+](=O)[O-])c2c1O`, the growth was 84.2%.

`Cc1cc(C(=O)NN)c(C#N)c(=O)[nH]1`: the growth was 115%.

For the compound `COC1OC(CO)C(OC)C(O)C1O` (centres undefined), the growth is 110%.

On to `CCOC(=O)/C(O)=C(\C=N\C(=S)Nc1ccc(Cl)c(Cl)c1)C(=O)OCC`, for which the growth was 117%.

In the case of `O=C(c1ccccc1)c1ccc(-c2ccc(O)cc2)cc1`, the growth is 68.7%.

For `CC(=O)C1C(=O)C(=O)N(c2cccc([N+](=O)[O-])c2)C1=O` (centres undefined), the growth was 125%.

Consider `CCOC(OCC)C(=O)c1ccccc1`, for which the growth was 84.1%.

For the compound `Cc1ccc(O)c(N)c1`, the growth was 127%.

Take `COC(=O)c1ccccc1C(=O)c1c(C)cc(C)cc1C`: the growth is 88.3%.

Turning to `COc1cc(-c2ccc(NC(=O)CC(C)=O)c(OC)c2)ccc1NC(=O)CC(C)=O`, the growth was 115%.

Turning to `Oc1cccc(CNC2CCCCC2)c1`, the growth is 105%.

For `COc1ccc(C(=O)C(=O)c2ccccc2)cc1`, the growth was 108%.

Turning to `CSc1cnc2ccccc2n1`, the growth is 94.1%.

`Nc1ccc2c(c1)Cc1cc(N)c(N)cc1-2`: the growth was 119%.

As to `CCCCN(C(=O)CC)c1ccccc1`, the growth was 97.2%.

Consider `Nc1c(Br)cc(O)c2c1C(=O)c1ccccc1C2=O`, for which the growth was 91.1%.

As for `CC(=O)N(C(C)=O)c1ccc(C)cc1`, the growth is 99.1%.

With `Cc1cc(CC(=O)NCCO)n(CCO)c(=O)c1`, the growth was 94.1%.

Regarding `CCOC(=O)c1ccc(NC(C)=O)o1`, the growth is 100%.

A further assay relates to ACHN renal. The description is as above. The conditions noted are these: 10 µM unless noted.
For the compound `Nc1nc(Cl)cc(Cl)n1`, the growth is 105%.

In the case of `CCCCCCCCCCCCCCCCOc1ccccc1NC(=O)CC(C)=O`, the growth was 98.6%.

Consider `Cc1cc(Cc2ccccc2)c(O)c(Cc2ccccc2)c1`, for which the growth was 92.9%.

With `Nc1cc(N)ncn1`, the growth was 102%.

On to `CC(C)(C)NCCC(O)c1cc(C(F)(F)F)nc2c(C(F)(F)F)cccc12` (centres undefined), for which the growth was 67.2%.

Regarding `C=C(OC(C)=O)c1ccccc1`, the growth was 115%.

Take `O=Cc1c(O)c2ccccc2[nH]c1=O`: the growth was 91.5%.

In the case of `CN=S(=O)(OCCCCCOS(=O)(=NC)c1ccc(C)cc1)c1ccc(C)cc1` (centres undefined), the growth was 77.2%.

Turning to `CCOC(=O)c1c(C)[nH]c(C)c1C=O`, the growth was 102%.

On to `O=C(NCc1ccccc1)/C(=C/c1ccccc1)NC(=O)c1ccccc1`, for which the growth was 104%.

Consider `O=c1cc(Cl)nc2ccccn12`, for which the growth is 110%.

As for `Oc1cc(O)c2c(c1)O[C@H](c1ccc(O)c(O)c1)[C@@H](O)C2`, the growth is 98%.

On to `CCOP(=O)(NC(c1ccccc1)c1ccccc1)OCC`, for which the growth was 103%.

Regarding `Cc1ccc2nc(N)nnc2c1`, the growth was 108%.

Take `Cc1ccc(S(N)(=O)=O)cc1Cl`: the growth was 107%.

On to `Nc1cc2ccccc2c(O)c1O`, for which the growth is 9.52% (active).

In the case of `CC(C)N1CC(=O)N2CSCC2C1=O` (centres undefined), the growth was 109%.

Regarding `CCOC(=N)CC(=O)Nc1cccc(C)c1Cl`, the growth was 105%.

As to `Cc1cc2c(C(C)C)c(O)c(O)c(C=Nc3ccccc3[N+](=O)[O-])c2c(O)c1-c1c(C)cc2c(C(C)C)c(O)c(O)c(C=Nc3ccccc3[N+](=O)[O-])c2c1O`, the growth was 83.3%.

`Cc1cc(C(=O)NN)c(C#N)c(=O)[nH]1`: the growth was 105%.

In the case of `COC1OC(CO)C(OC)C(O)C1O` (centres undefined), the growth was 104%.

Regarding `CCOC(=O)/C(O)=C(\C=N\C(=S)Nc1ccc(Cl)c(Cl)c1)C(=O)OCC`, the growth was 96.3%.

Take `O=C(c1ccccc1)c1ccc(-c2ccc(O)cc2)cc1`: the growth was 50.4%.

Consider `CC(=O)C1C(=O)C(=O)N(c2cccc([N+](=O)[O-])c2)C1=O` (centres undefined), for which the growth was 104%.

`CCOC(OCC)C(=O)c1ccccc1`: the growth was 99.3%.

For `Cc1ccc(O)c(N)c1`, the growth was 97%.

For the compound `COC(=O)c1ccccc1C(=O)c1c(C)cc(C)cc1C`, the growth is 101%.

Turning to `COc1cc(-c2ccc(NC(=O)CC(C)=O)c(OC)c2)ccc1NC(=O)CC(C)=O`, the growth is 88.6%.

On to `Oc1cccc(CNC2CCCCC2)c1`, for which the growth was 107%.

Turning to `COc1ccc(C(=O)C(=O)c2ccccc2)cc1`, the growth is 101%.

With `CSc1cnc2ccccc2n1`, the growth is 107%.

With `Nc1ccc2c(c1)Cc1cc(N)c(N)cc1-2`, the growth was 101%.

As for `CCCCN(C(=O)CC)c1ccccc1`, the growth is 103%.

As to `Nc1c(Br)cc(O)c2c1C(=O)c1ccccc1C2=O`, the growth was 97.1%.

As for `CC(=O)N(C(C)=O)c1ccc(C)cc1`, the growth is 112%.

As for `Cc1cc(CC(=O)NCCO)n(CCO)c(=O)c1`, the growth was 106%.

As for `CCOC(=O)c1ccc(NC(C)=O)o1`, the growth is 108%.
